# Laboratory results from PubChem BioAssay AID1246 (Columbia University Molecular Screening Center, 2008).
# The whole screen tested about 120,000 compounds, of which about 840 (0.7%) were called active. For the sample, actives were picked, then their nearest neighbours and some compounds at random. Unmarked numbers belong to inactive results.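 The calls were made as follows: active = inhibition above the batch mean plus 3 SD, and confirmed as a hit on visual image review (cut at about 43% in these data); inconclusive = passes the inhibition cutoff but fails visual image review; inactive = the rest.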
# Test: E-selectin induction blockers in HUVEC – imaging, immunofluorescence, high content, primary screen (AID 1246);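 also: 0% = TNF-stimulated DMSO wells and 100% = unstimulated control wells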
# Settings: HUVEC TNFa-induced E-selectin immunofluorescence, at 2 µM, hits give high values
row,SMILES,inhibition
1,CCN(CCCNC(=O)CCn1c(=O)[nH]c2ccsc2c1=O)c1ccccc1,-8.13%
2,COc1ccc(F)c(-c2nc(CN3CCC(c4ccccc4)CC3)c(C)o2)c1,-28.7%
3,O=C(NCC1CCCO1)C1CCN(C2CCN(C(=O)C3CCCCC3)CC2)CC1 (stereo unspecified),13%
4,CC1=NN(C(C)C)C(=O)C1,53.9% (active)
5,O=C(O)CCCCOn1ccnc1,2.16%
6,COc1ccc(-c2nnn(Cc3nc(N)nc(N4CCCCC4)n3)n2)cc1,-40.4%
7,CS(=O)(=O)n1nc(-c2ccco2)nc1N,-27.1%
8,OCCNCCOc1ccc(Cl)c(Cl)c1,75.2% (active)
9,Cn1c(=O)cc(OCCCC(=O)N2CCN(Cc3ccc4c(c3)OCO4)CC2)c2ccccc21,52.1% (active)
10,O=C1c2ccccc2NC(c2ccccn2)N1NS(=O)(=O)c1ccccc1 (stereo unspecified),12.1%
11,Cc1cc(C)c2c(c1)c(C)cc1nnc(SCC(=O)NCc3ccco3)n12,9.01%
12,COCCNC(=O)CN(C(=O)CCC(=O)Nc1cc(C)on1)c1ccc(C)cc1C,-15.2%
13,COc1ccc(C2/C(=C(/O)c3ccccc3)C(=O)C(=O)N2c2ncccn2)cc1OC (stereo unspecified),-2.78%
14,CC(=O)c1ccc(NC(=O)Nc2ccc([N+](=O)[O-])cc2C)cc1,70.8% (active)
15,O=C(/C=C/c1ccccc1Cl)Nc1ccc(S(=O)(=O)Nc2ncccn2)cc1,-13.4%
16,Cc1cc(C)n2nc(C(=O)N3CCN(Cc4ccc5c(c4)OCO5)CC3)nc2n1,-35.2%
17,CC1CC(C)CN(S(=O)(=O)c2ccc(C(=O)NN3CCOCC3)cc2)C1 (stereo unspecified),-4.78%
18,Cc1cccc(NC(=O)CN2C(=O)CNC2=O)c1,-1.87%
19,Nc1ccc(S(=O)(=O)Nc2nccc(/C=C/c3ccc(Br)s3)n2)cc1,11.1%
20,C=CCN(CC=C)C(=O)COC(=O)c1n[nH]c2ccccc12,-73.3%
21,Cc1ccnc(NC(=O)CCCOc2ccccc2)c1,4.53%

row,SMILES,inhibition
1,CCC(C)(C)NC(=O)CN(C(=O)C(=O)Nc1ccc2c(c1)OCCO2)C(C)(C)CC,-8.58%
2,Cc1cc(Cl)ccc1N1C(=O)CC(SCCC(=O)O)C1=O (stereo unspecified),-14%
3,O=S(=O)(NCCNS(=O)(=O)c1ccccc1)c1ccccc1,-9.47%
4,Cc1cc(C)n(-c2nnc(N3CCN(c4ccccc4)CC3)nn2)n1,1.97%
5,CCCS(=O)(=O)N1CCC(CCOc2ccccc2)(C(=O)OCC)CC1,-12.3%
6,CCOC(=O)C(C)n1cnc2sc(C)c(C)c2c1=O (stereo unspecified),23.1%
7,Cc1cc(C)cc(OCC(=O)Nc2ccc(S(=O)(=O)Nc3ccccn3)cc2)c1,-36.2%
8,O=C(Nc1cccc(F)c1)N1C2CCC1CC(O)(c1cccnc1)C2 (stereo unspecified),-22.6%
9,Cc1ccc(CN2CCN(Cc3ccc4ncccc4c3)CC2CCO)cc1 (stereo unspecified),-11.2%
10,CCOC(=O)N1CCN(C(=O)CSc2nc(C)nc3c2c(=O)n(C)c(=O)n3C)CC1,-25%
11,CCN(CC)CCNC(=O)c1ccc(NC(=O)c2c(F)cccc2Cl)cc1,-1.94%
12,COc1ccc(NC(=O)/C(Cl)=C(/Cl)S(=O)Cc2ccc(C)cc2)cn1 (stereo unspecified),27.8%
13,CCCCC(CC)CNC(=O)C(=O)C1C(=O)Nc2ccccc21 (stereo unspecified),-10.1%
14,O=C1CCC(=O)N1c1ccc(NCCc2ccccc2F)c([N+](=O)[O-])c1,-8.93%
15,O=S(=O)(c1ccc2c(c1)OCCO2)N1CCc2ccccc21,27.9%
16,Cc1ccc(NC(=O)COc2ccc(-n3ccnc3)cc2)cc1Cl,73% (active)
17,CC1CCCN(CC(O)COc2ccc3c(c2)OCO3)C1 (stereo unspecified),11.9%
18,CC12CCC(C(=O)N(NC(=O)c3ccccc3O)C1=O)C2(C)C (stereo unspecified),-1.25%
19,Cc1ccc(NC(=O)c2oc3ccccc3c2C)c([N+](=O)[O-])c1,7.01%
20,CC(=O)c1ccc(N=C2SCCCN2C(=O)C2CCCCC2)cc1,7.89%
21,Cn1nc(-c2ccccc2)c(CO)c1Sc1ccccc1,-21.3%

row,SMILES,inhibition
1,COc1ccc(-c2nc3cnccn3c2NC(C)(C)CC(C)(C)C)cc1O,78.6% (active)
2,CC(=O)NCCn1c(SCC(=O)Nc2ccc(C)cc2)nc2ccccc2c1=O,-10.7%
3,Cc1cnc(C(=O)OCC(=O)NCCCc2ccccc2)cn1,-18.2%
4,O=C(Nn1cnc2ccccc2c1=O)c1ccc([N+](=O)[O-])cc1Cl,-17%
5,Cc1cc(C)nc(SCC(=O)N(C)C)n1,0.21%
6,CCC(=O)Nc1cccc(NC(=O)CSc2nnc(-c3ccc(NS(C)(=O)=O)cc3)n2C)c1,64.3% (active)
7,O=C(Cn1nnc2ccccc2c1=O)NCc1ccc(Cl)cc1,-24.9%
8,O=S(=O)(/N=C(/Nc1ccccn1)c1ccccc1)c1ccc(Cl)cc1,-19.7%
9,CC(C)C(c1nnnn1Cc1ccccc1)N1CCC(C(N)=O)CC1 (stereo unspecified),100% (active)
10,O=C(c1c(Cl)nc2sccn12)N1CCCc2ccccc21,79% (active)
11,CCc1ccc(NC(=O)Cn2nc(C)c([N+](=O)[O-])c2C)cc1,24.3%
12,CCOC(=O)Nc1ccccc1N1C(=O)c2ccccc2C1=O,-7.24%
13,CN(C)C(=O)c1nc2ccc(Cl)cn2c1CN1CCN(c2ncccn2)CC1,-15.7%
14,COc1ccc(NC(=O)CN2C(=O)CSC2=O)cc1,-1.6%
15,CCOC(=O)N1CCC(=NNC(N)=O)CC1,-34.9%
16,Cc1ccc(CSc2nc3[nH]ncc3c(=O)[nH]2)cc1,16%
17,CCOC(=O)c1sc(NC(=O)CSc2nnc(-c3ccco3)o2)c(C(=O)OCC)c1C,-40.2%
18,Cn1c(CCC(=O)Nc2ccccc2F)nnc1SCC(=O)Nc1ccccc1Cl,-44.5%
19,COc1ccc(S(=O)(=O)N2CCN(C(=O)c3cc(C)oc3C)CC2)cc1,-37.8%
20,Cc1ccc(C(=O)NC(=S)Nc2ccc(N3CCOCC3)cc2)cc1,2.01%
21,C(=N/N1CCN(c2ccccc2)CC1)/c1cccs1,-23.6%

row,SMILES,inhibition
1,Cc1cc(C)nc(/N=C2\NC(=O)CC(C(=O)O)N2c2ccc(Cl)cc2Cl)n1 (stereo unspecified),48.5% (active)
2,Cc1nccn1CCCNC(=O)CC1C(=O)NCCN1Cc1ccc(Cl)c(F)c1 (stereo unspecified),-5.16%
3,COc1ccccc1CNC(=O)c1cc(=O)c2ccccc2o1,6.95%
4,CCOC(=O)COc1ccc([N+](=O)[O-])cc1,7.8%
5,Cn1c(SCC(=O)N2CCCc3ccccc32)nc2ccccc2c1=O,-1.81%
6,OCCNCCCCOc1ccccc1F,-13.2%
7,CSc1nc2nc(-c3cccc(C(F)(F)F)c3)ccn2n1,-26.4%
8,CSc1ncccc1C(=O)N1CCCC(CCC(=O)NCc2ccccc2F)C1 (stereo unspecified),-22.4%
9,CCN(C(=O)CN1CCN(Cc2ccccc2)CC1)c1c(N)n(Cc2ccccc2)c(=O)[nH]c1=O,-54.5%
10,O=c1[nH]c2cccnc2n(CCNc2ncc(C(F)(F)F)cc2Cl)c1=O,-0.32%
11,COC(=O)c1ccc(NCC(=O)N2CCCCCC2)cc1,7.57%
12,Cc1c(Br)c([N+](=O)[O-])nn1CC(=O)N1CCN(Cc2ccccc2)CC1,8.51%
13,COCCCNCCOCCOc1ccc(Cl)cc1Br,-28.3%
14,Cc1ccc(C(c2nnnn2CS(=O)(=O)c2ccc(C)cc2)N2CCC(C(N)=O)CC2)cc1 (stereo unspecified),-22.9%
15,Cn1cc(-c2ccccc2)cc(C#N)c1=O,3.87%
16,O=C(COC(=O)c1ccco1)NCc1ccc(Cl)cc1,-1.29%
17,CCN(CC)S(=O)(=O)c1ccc(N(C)CCc2ccc(OC)c(OC)c2)nc1,0.93%
18,Cc1cc(C)n2nc(C(=O)N(C)C(c3ccccc3)c3ccccc3)nc2n1,45.1% (active)
